# Screening data: PubChem BioAssay, several laboratories
# tim23-1 inh: growth inhibitors of tim23-1 mutant yeast | S. cerevisiae tim23-1 growth, BacTiter-Glo luminescence, 24 h | inhibition, % at 20 µM | hit rate 1.3% among 330,000 | AID 463212;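 active = growth inhibition of the mutant yeast at or above 50%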;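 also: temperature-sensitive mutant grown at 25 °C; plate controls were DMSO-treated mutant yeast for no effect and medium wells lacking yeast for full effect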
# PfHsp90 yeast 2: growth inhibition of yeast expressing Plasmodium Hsp90; S. cerevisiae expressing PfHsp90, BacTiter-Glo ATP, 48 h; yeast lacking PDR1 and PDR3 efflux regulators; inhibition, % at 9.4 µM; hit rate 0.32% among 310,000;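 active = every replicate shows inhibition above about 80%, whatever the replicate mean, limit read from the data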;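 also: 0% = DMSO neutral controls and 100% = 20 µM radicicol positive controls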
# tim10-1 inh: growth inhibitors of tim10-1 mutant yeast | S. cerevisiae tim10-1 ts strain growth, BacTiter-Glo, 24 h | inhibition, % at 20 µM | hit rate 2.2% among 330,000;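 active = inhibition of at least 40%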;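 also: mutant grown at 25 °C; 0% = DMSO wells with yeast and 100% = wells holding no yeast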
# SKKanGAS inh: blocks kanamycin growth of S. pyogenes SKKanGAS strain; BacTiter-Glo, 6 h; inhibition, % at 7.5 µM; hit rate 1.3% among 300,000;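 active = mean replicate score, as percent of positive control median, at least 50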;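 also: strain carries kanamycin resistance gene driven by streptokinase promoter and grows in 40 µg/ml kanamycin; loss of luminescence reflects streptokinase promoter inhibition or plain growth inhibition; 0% = median of DMSO wells and 100% = positive control at its reference dose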
# NALP3 yeast inh: blocks the NALP3 inflammasome reconstituted in yeast; Yeast reconstituted NLRP3/ASC/caspase-1, beta-gal luminescence, 24 h; inhibition, % at 10 µM; hit rate 0.39% among 330,000;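 active = inhibition of 50% or more; inactive = inhibition below 50%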;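 also: plate controls were induced DMSO wells for no effect and uninduced yeast grown without galactose for full effect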
# TIM10 inh: TIM10 yeast growth inhibition. S. cerevisiae TIM10 strain growth, BacTiter-Glo luminescence, 24 h. inhibition, % at 10 µM. hit rate 1.4% among 330,000;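 active = inhibition of 40% or more at the single tested concentration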;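 also: wild-type TIM10 isogenic control strain grown at permissive 25 °C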
# tim23-1 conf: tim23-1 yeast growth inhibition, confirmed; S. cerevisiae tim23-1 growth, BacTiter-Glo luminescence, 24 h; inhibition, % at 20 µM; hit rate 83% among 4,400; shares compounds with tim23-1 inh; AID 463218;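 active = inhibition above about 39% in either of two replicate wells at 20 µM, limit read from the data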;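 also: temperature-sensitive tim23-1 mutant grown at 25 °C; 0% = DMSO wells with yeast and 100% = medium wells without yeast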
# * marks the source's active call; other numbers are inactive results; · = no result given. Hits are enriched below; roughly 4.6% of the tested compounds scored in any of these assays.
SMILES,tim23-1 inh,PfHsp90 yeast 2,tim10-1 inh,SKKanGAS inh,NALP3 yeast inh,TIM10 inh,tim23-1 conf
O=C(c1ccccc1NS(=O)(=O)c1ccc([N+](=O)[O-])cc1[N+](=O)[O-])N1O[C@@H]2C=C[C@H]1C2,53*,-18,28,·,·,4,38
C/C(=N\Nc1cc(N2CCCCC2)nc(C)n1)c1ccc(Br)cc1,57*,-2,20,82*,23,8,49*
COc1ccc(Nc2nc(OC)nc(OC)n2)cc1,15,1,14,-2,19,-4,·
CCCn1nnc(NC(=O)c2ccc3ccccc3c2)n1,-4,·,-34,-9,15,14,·
COc1ccc(N=C(C)C2=C(O)COC2=O)cc1,96*,28,-11,-3,17,-15,5
COc1ccc(C2CC(=O)Oc3cc4c(cc32)OCO4)cc1 (stereo unspecified),61*,6,14,·,·,6,49*
CN(C)CCCN1C(=O)c2cccc3c(Br)ccc(c23)C1=O,62*,11,38,8,3,28,71*
CC(C)c1ccc(C(=O)CN2C(=O)NC3(CCc4ccccc43)C2=O)cc1 (stereo unspecified),54*,12,19,·,12,26,44*
Oc1c(C(c2ccc(Cl)cc2)N2CCCC2)cc(Cl)c2cccnc12 (stereo unspecified),64*,128*,-10,80*,19,20,68*
CC(C)(C)c1ccc(C(=O)NCCCNC(=O)c2ccccn2)cc1,4,-6,-4,-6,-3,8,·
Fc1ccccc1NC(=S)NCCc1ccccc1,18,3,33,6,25,15,·
CCCCC(=O)NC(c1ccccc1)c1ccc2cccnc2c1O (stereo unspecified),66*,115*,11,16,8,7,58*
Fc1cccc(NC(=S)Nc2cccc3ccccc23)c1,21,12,30,9,20,22,·
CC(C)[C@@]1(c2ccccc2)ON(c2ccccc2C(F)(F)F)C1=O,6,·,-46,·,3,1,·
Cc1ccccc1[C@]1(C)ON(c2ccccc2C(F)(F)F)C1=O,53*,·,9,·,35,31,58*
Cc1nc(-c2ccc(NC(=O)c3ccccc3)cc2)cs1,54*,49,-2,11,39,22,53*
CCn1c(N2CCN(S(=O)(=O)c3ccc(OC)cc3)CC2)nc2ccccc21,59*,7,-12,-8,11,-12,44*
O=C(O)Cn1c(O)c(C2=c3ccccc3=NC2=O)sc1=O,6,-18,12,0,10,-12,·
O=c1c(Cl)nc2cc(Cl)ccc2n1CCNc1ncc(C(F)(F)F)cc1Cl,62*,-6,21,-1,24,-18,8
COc1cc(SC)ccc1C(=O)Nc1ccc2c(c1)CCC2,51*,-1,30,1,19,5,39*
S=C(NCc1ccco1)N1CCC(c2nc3ccccc3o2)CC1,10,-5,-5,9,2,-11,·
Cc1c(C(=O)C(=O)N2CCN(C)CC2)c2ccccc2n1C,2,3,7,4,-2,-12,·
Cc1ccc(NC(=O)CSCC(=O)NNC(=O)c2nn(C)c(=O)c3ccccc23)cc1,3,·,-3,·,7,-1,·
CCOC(=O)c1sc2nc(N3CCOCC3)c3c(c2c1N)CCC3,42,·,32,-6,21,32,·
CC(=O)Nc1ccc(NC(=O)C(C)OC(=O)C2CCCCC2)cc1 (stereo unspecified),-4,14,2,·,5,5,·
SMILES,tim23-1 inh,PfHsp90 yeast 2,tim10-1 inh,SKKanGAS inh,NALP3 yeast inh,TIM10 inh,tim23-1 conf
c1csc(CSc2nnc3sc4ccccc4n23)c1,54*,-35,39,-1,16,14,50*
COC(=O)CCN(Cc1cc(OC)ccc1OC)S(=O)(=O)c1ccccc1Br,54*,11,28,·,·,13,36
CC(C)c1ccc2nc(NC(=O)C3CC3)sc2c1,51*,-50,26,0,-21,37,52*
Cc1nc(-c2ccccc2)sc1C(N)=O,96*,-22,17,-1,18,6,7
Cc1ccc2c(c1)c(CC(=O)Nc1ccc(F)cc1)c(C(=O)O)n2C,14,-31,11,13,14,15,·
CCOc1ccc(OCCNCc2ccc(OC(C)C(=O)N(C)C)c(OCC)c2)cc1 (stereo unspecified),-4,13,19,-1,10,-3,·
CC(C)(C)CN1CCNC(=O)C1CC(=O)N1CCN(c2ccccc2)CC1 (stereo unspecified),16,3,3,-5,-14,10,·
O=C1CCN(Cc2ccccc2)C=C1c1ccc2ccccc2c1,50*,-12,18,·,19,19,47*
O=C(COC(=O)COc1ccc(Cl)cc1)NCCNC(=O)COC(=O)COc1ccc(Cl)cc1,93*,-9,-14,6,2,-1,3
CCN(CC)C(c1ccc(F)cc1)c1nnnn1C1CCCCC1 (stereo unspecified),27,3,31,10,21,25,·
Cc1cc(NC2CCCC2)n2nc(C)c(-c3ccccc3)c2n1,51*,11,28,0,-3,35,43*
O=[N+]([O-])c1ccc(N/N=C/c2cccc(O)c2)cc1,83*,29,39,1,16,6,40*
CCOC(=O)c1csc(NC(=O)CC2CCCC2)n1,19,-38,32,-2,-23,-6,·
C/C(=N\N(c1ccccc1)c1ccccc1)c1ccc(N)cc1,29,-1,17,-1,10,27,·
O=c1c2ccccc2oc2cc(C#CC3(O)CCCCC3)ccc12,30,-29,22,18,16,14,·
O=C(NC1CCCCC1)C(c1cccnc1)N(C(=O)CCl)c1cccc(Cl)c1 (stereo unspecified),31,-7,25,2,5,35,·
CC1CCCC(C)N1C(=O)CN1C(=O)c2ccccc2S1(=O)=O (stereo unspecified),2,0,-7,·,10,5,·
CCSc1oc(-c2ccco2)nc1S(=O)(=O)c1ccc(F)cc1,29,-23,36,3,6,18,·
Cc1cc(O)c(C(=O)/C=C/c2ccccc2)c(=O)o1,42,29,30,18,6,13,·
COc1ccc(C(=O)N/N=C/c2ccc3cccc(O)c3n2)cc1,53*,14,-23,16,21,11,54*
Cc1nn(C(C)C(=O)N2CCCCC2)c(=O)c2c1sc1ccccc12 (stereo unspecified),12,-9,14,-9,13,18,·
